Experimental findings from PMC4336329 (PLoS ONE, 2015) are described below.

Among all 310,000 compounds or so, about 14,000 (4.5%) showed an effect of 50% or more. The effect is printed as a negative number. For the sample, strong results were picked, then their nearest neighbours and some compounds at random.
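Further: peak tail current of the secondary pulse compared with the same well before compound.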

The target of this experiment is human ether-à-go-go-related gene (hERG) potassium channel (human, UniProt Q12809). As to the kind of experiment: primary screen, population patch clamp on CHO cells stably expressing hERG; higher = less effect of the substance.
Chain of human ether-à-go-go-related gene (hERG) potassium channel (Q12809 whole entry, looked up): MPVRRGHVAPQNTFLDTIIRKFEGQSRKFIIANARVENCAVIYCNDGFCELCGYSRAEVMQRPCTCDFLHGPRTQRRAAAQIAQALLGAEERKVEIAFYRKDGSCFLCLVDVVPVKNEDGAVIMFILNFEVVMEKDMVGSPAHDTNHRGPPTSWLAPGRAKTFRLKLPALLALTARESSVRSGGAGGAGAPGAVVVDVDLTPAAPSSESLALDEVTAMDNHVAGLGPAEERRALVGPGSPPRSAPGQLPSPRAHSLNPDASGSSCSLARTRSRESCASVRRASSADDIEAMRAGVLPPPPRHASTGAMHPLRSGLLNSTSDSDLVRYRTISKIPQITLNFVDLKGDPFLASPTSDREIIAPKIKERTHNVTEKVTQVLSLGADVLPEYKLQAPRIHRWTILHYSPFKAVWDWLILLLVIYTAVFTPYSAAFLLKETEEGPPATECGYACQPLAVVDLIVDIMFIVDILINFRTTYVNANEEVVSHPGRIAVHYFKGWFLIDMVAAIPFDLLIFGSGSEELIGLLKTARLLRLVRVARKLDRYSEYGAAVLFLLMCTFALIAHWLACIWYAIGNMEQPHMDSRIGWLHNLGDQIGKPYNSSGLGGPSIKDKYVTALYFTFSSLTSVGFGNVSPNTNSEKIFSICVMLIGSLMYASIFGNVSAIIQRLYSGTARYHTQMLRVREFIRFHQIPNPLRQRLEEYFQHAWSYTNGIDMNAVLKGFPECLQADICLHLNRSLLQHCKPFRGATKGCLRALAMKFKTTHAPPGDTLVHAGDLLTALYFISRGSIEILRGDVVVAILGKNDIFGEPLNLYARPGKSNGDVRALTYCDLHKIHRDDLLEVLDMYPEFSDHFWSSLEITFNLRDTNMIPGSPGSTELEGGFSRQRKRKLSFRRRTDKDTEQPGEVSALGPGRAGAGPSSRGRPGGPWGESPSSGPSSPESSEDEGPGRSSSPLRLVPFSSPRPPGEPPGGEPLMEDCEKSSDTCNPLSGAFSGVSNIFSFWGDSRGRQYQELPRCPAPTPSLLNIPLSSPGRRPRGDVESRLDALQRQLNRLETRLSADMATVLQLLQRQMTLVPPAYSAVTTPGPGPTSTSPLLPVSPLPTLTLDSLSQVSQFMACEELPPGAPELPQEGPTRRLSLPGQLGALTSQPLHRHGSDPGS
With `CCCOc1ccc(C(=O)NNC(=S)NC(=O)c2ccccc2)cc1`, the “hERG current change (%, negative = inhibition) at 10uM” value stood at 23.4%. In the case of `C/C(=N\NC(=O)COc1ccc(C)cc1C(C)C)c1ccc(-n2ccnc2)cc1` it was -33.4%. With `CCOC(=O)c1cnc2c(Cl)cccc2c1NCCN1CCOCC1` the figure was -15.3%; with `COc1cc(NC(=O)CN2CCCCCC2)cc(OC)c1`, 5.28%; with `COCCNC(=S)N1CCN(c2cccc(C(F)(F)F)c2)CC1`, -12.2%.

On to `CC(C)NC(=O)C1CCCN(c2nnc(-n3cccc3)s2)C1` (centres unmarked), for which the “hERG current change (%, negative = inhibition) at 10uM” value is given as -16.4%.

In the case of `Cc1cccc2c1Sc1ccccc1CC2=O`, the “hERG current change (%, negative = inhibition) at 10uM” value turned out to be 0.0655%. With `Cn1c(N2CCCC2)nc2c1c(=O)n(Cc1ccc(Cl)cc1)c(=O)n2C`, the “hERG current change (%, negative = inhibition) at 10uM” value is on record as -68.6%. For `CC(=O)Nc1ccc(NC(=O)CSc2ccc3nnc(-c4ccccn4)n3n2)cc1`, the “hERG current change (%, negative = inhibition) at 10uM” value is listed as 17.7%.

Take `CCN(CC)CCCN(Cc1cc2cc3c(cc2[nH]c1=O)OCO3)C(=O)Nc1ccccc1OC`: the “hERG current change (%, negative = inhibition) at 10uM” value is given as -10.6%.

Consider `COC(=O)c1ccc(-n2cncn2)c([N+](=O)[O-])c1`, for which the “hERG current change (%, negative = inhibition) at 10uM” value is listed as 12%.

Regarding `COc1ccccc1N1CCN(CCCC(=O)c2ccc(F)cc2)CC1`, the “hERG current change (%, negative = inhibition) at 10uM” value is -71.7%. On to `COc1ccc(N2CCN(C(=O)c3cccc(F)c3)CC2)c([N+](=O)[O-])c1`, for which the “hERG current change (%, negative = inhibition) at 10uM” value was -73.2%.

Consider `Cc1ccnn1CC(=O)N/N=C/c1ccc([N+](=O)[O-])s1`, for which the “hERG current change (%, negative = inhibition) at 10uM” value is given as -3.9%.

Turning to `O=S1(=O)[C@H]2C[C@@H]3C=C[C@@]2(CN1Cc1ccc(F)cc1)O3`, the “hERG current change (%, negative = inhibition) at 10uM” value was found to be -25.2%. With `Cc1c(C(=O)N2CCCC2)c(S(=O)(=O)Nc2cccc(Br)c2)c(C)n1C` the figure was 6.99%; with `Cc1cccc(C)c1OCC(O)CNC(C)c1ccccc1.Cl` (centres unmarked), -13.7%; with `O=C(NCCN1CCOCC1)c1ccccc1N1C(=O)[C@@H]2Cc3c([nH]c4ccccc34)C(c3ccccc3)N2C1=O` (some centres unmarked), -20.4%.

`O=C(OCC(=O)N1CCN(C(=O)c2ccco2)CC1)c1ccccc1C(=O)c1ccccc1`: the “hERG current change (%, negative = inhibition) at 10uM” value is given as -34%. With `CN1CCC(=NNC(=O)CN(c2ccc(Oc3ccccc3)cc2)S(C)(=O)=O)CC1`, the “hERG current change (%, negative = inhibition) at 10uM” value is 9.51%.

`Nc1[nH]c2cc([N+](=O)[O-])ccc2c1-c1ccccn1`: the “hERG current change (%, negative = inhibition) at 10uM” value stood at 20.1%. For the compound `COc1ccc2c(c1)cc1n2CCN=C1NN.Cl.O`, the “hERG current change (%, negative = inhibition) at 10uM” value was 2.89%. With `CCOC(=O)C1CCN(C(=O)c2ccc(OCC(=O)Nc3cccc(C(F)(F)F)c3)cc2)CC1` the figure was -55.5%. In the case of `CC(C)n1nc(C(=O)NNC(=O)c2ccncc2)c2ccccc2c1=O` it was 3.56%; in that of `COc1cccc(C2CCCN2Cc2nc(-c3cnccn3)no2)c1` (centres unmarked), 7.84%; in that of `CCCN(CCC)CCCNC(=O)Cn1cnc2sc(C)c(S(=O)(=O)N3CCCCC3)c2c1=O`, 9.2%. Turning to `COc1ccccc1CNC(=O)c1cccc(S(=O)(=O)N(C)c2ccccc2)c1`, the “hERG current change (%, negative = inhibition) at 10uM” value is -23.5%. For the compound `CCn1c(SCC(=O)Nc2ccc3c(c2)OCCO3)nnc1-c1ccccn1`, the “hERG current change (%, negative = inhibition) at 10uM” value is listed as -16.1%. With `C=CCc1cccc2cc(C(=O)N(CC)CC)c(=O)oc12`, the “hERG current change (%, negative = inhibition) at 10uM” value is on record as -6.47%. As to `CN1CCN(C2Cc3ccccc3Sc3ccc(Cl)cc32)CC1.O=C([O-])/C=C\C(=O)[O-]` (centres unmarked), the “hERG current change (%, negative = inhibition) at 10uM” value is -65.9%. Turning to `NC(CO)(CO)CO.O=C(c1ccccc1)c1ccc2n1CCC2C(=O)O` (centres unmarked), the “hERG current change (%, negative = inhibition) at 10uM” value is on record as -3.5%. With `CC1CCCCC1NC(=O)CCNC(=O)N1CC(=O)Nc2ccccc21` (centres unmarked) the figure was 10.5%; with `COc1cc(SC)ccc1C(=O)N1CCN(c2ccccc2F)CC1`, -33.8%; with `CCN(CC)S(=O)(=O)c1ccc(OC)c(NC(=O)CSc2ccccc2)c1`, -72.9%. For the compound `CCOC(=O)N1CCN(S(=O)(=O)c2ccc(C(=O)N(CCCN(C)C)c3nc4ccc(OC)cc4s3)cc2)CC1.Cl`, the “hERG current change (%, negative = inhibition) at 10uM” value is listed as -73.5%. For `O=C1C2CCCN2C(c2ccc(Cl)c(Cl)c2)N1c1ccccn1` (centres unmarked), the “hERG current change (%, negative = inhibition) at 10uM” value is -10%. Turning to `O=C(NCCc1ccccc1)c1ccc(NCC2CCCO2)c([N+](=O)[O-])c1` (centres unmarked), the “hERG current change (%, negative = inhibition) at 10uM” value is reported as -68.9%. With `C=CCN(CC=C)CCCOc1ccccc1C(=O)OC.O=C(O)C(=O)O`, the “hERG current change (%, negative = inhibition) at 10uM” value is -72.4%. With `Nc1c2c(nc3ccc(Br)cc13)N(c1ccccc1)CC2.O=C(O)C(=O)O` the figure was -21.3%; with `CC(=O)N(CCCCN1C(=O)c2ccccc2C1=O)c1ccc(C)cc1`, -34.5%. As to `Cc1ccc(S(=O)(=O)Cn2nnnc2C(C(C)C)N2CCC(C(N)=O)CC2)cc1` (centres unmarked), the “hERG current change (%, negative = inhibition) at 10uM” value is 19%. For `COc1ccccc1OCC(=O)NCC(C)NC(=O)COc1ccccc1OC` (centres unmarked), the “hERG current change (%, negative = inhibition) at 10uM” value is reported as 4.93%. As for `COc1cccc(CNC(=O)CSc2nc3ccc(C)cc3[nH]2)c1`, the “hERG current change (%, negative = inhibition) at 10uM” value came to 6.22%. With `CC(=O)c1ccc(OCCOc2ccc(C#N)cc2)cc1` the figure was -49.4%; with `O=C(NCCCN1CCOCC1)c1cc(-c2ccc(Br)cc2)nc2ccccc12`, -39.7%. In the case of `COc1ccc(/C=c2/sc3nc(-c4ccccc4)c(-c4ccccc4)n3c2=O)cc1`, the “hERG current change (%, negative = inhibition) at 10uM” value was -13.9%. In the case of `O=C(NCc1ccco1)c1ccc(CS(=O)(=O)c2cccc(C(F)(F)F)c2)o1`, the “hERG current change (%, negative = inhibition) at 10uM” value is -60.3%. In the case of `CN(C)CC#CCOC(c1ccccc1)c1ccccc1.Cl`, the “hERG current change (%, negative = inhibition) at 10uM” value was -16.1%. As to `C/C(=N\NC(=O)c1ccc(CSc2nncn2C)cc1)c1ccc(C#N)cc1`, the “hERG current change (%, negative = inhibition) at 10uM” value is recorded as -26%. On to `COc1ccc(O)c(-c2cc(-c3ccccc3[N+](=O)[O-])[nH]n2)c1`, for which the “hERG current change (%, negative = inhibition) at 10uM” value is on record as -11.7%. With `OCCC1CN(Cc2ccc3cccc(F)c3n2)CCN1Cc1ccccc1` (centres unmarked) the figure was -15.6%; with `COc1cccc(OC)c1OCCNCC1COc2ccccc2O1.Cl` (centres unmarked), -22.5%; with `O=C(Nc1ccc(F)cc1)c1ccc(Br)c(S(=O)(=O)N2CCOCC2)c1`, -58.8%. In the case of `COc1ccc(S(=O)(=O)N2CCCC2C(=O)Nc2ccc(C)cc2)cc1` (centres unmarked) it was -15.3%; in that of `O=C(COC(=O)C1(c2ccccc2F)CCCC1)NCc1ccc2c(c1)OCO2`, -6.33%. In the case of `COc1cc(CNCc2ccc(OC)cc2OC)cc(OC)c1.O=C(O)C(=O)O` it was -29.5%; in that of `O=C(CN(Cc1ccco1)C(=O)c1ccc(F)cc1F)Nc1ccccc1C(F)(F)F`, -21.5%.

Regarding `CC(C)Cn1c(N)c(C(=O)COC(=O)c2cc(C(F)(F)F)nc3ccccc23)c(=O)n(C)c1=O`, the “hERG current change (%, negative = inhibition) at 10uM” value is reported as 0.872%. With `CN(C)CCOc1nc(-c2ccccc2)nc2c1oc1ccccc12` the figure was -44.7%; with `CC(C)(c1ccccc1)c1ccc(OCC(O)CNC2CCN(Cc3ccccc3)CC2)cc1.O=C(O)C(=O)O` (centres unmarked), -72.8%; with `O=C(Nc1ccc(Cl)cc1)[C@@H]1[C@@H]2C(=O)N(c3cccc(F)c3)C(=O)[C@@H]2[C@H]2C=CC=NN21`, -9.36%. `CCOC(=O)c1c(C)nsc1NC(=O)c1ccco1`: the “hERG current change (%, negative = inhibition) at 10uM” value is on record as -4.79%.

As to `CCN(CC)CCCNC(=O)Cn1ncc2c(=O)oc3ccc(C)cc3c21`, the “hERG current change (%, negative = inhibition) at 10uM” value was determined as -7.17%. With `COc1ccc(/C=N/NC(=O)c2nn(C)cc2Br)cc1CSCc1ccco1`, the “hERG current change (%, negative = inhibition) at 10uM” value was -50.6%.

With `O=C(NCC(c1cccs1)N1CCOCC1)c1cc([N+](=O)[O-])ccc1Cl` (centres unmarked), the “hERG current change (%, negative = inhibition) at 10uM” value was -20.5%.

On to `Cc1ccc(C(=O)NC(=S)Nc2cc(C(F)(F)F)ccc2Cl)cc1`, for which the “hERG current change (%, negative = inhibition) at 10uM” value is given as 20.3%. For `CCN(C(=O)C1CCN(c2nc(-c3ccc(OC)cc3)no2)CC1)c1ccccc1`, the “hERG current change (%, negative = inhibition) at 10uM” value is -24.7%. With `CCN(CC(=O)Nc1ccc(NC(C)=O)cc1)C(=O)/C=C/c1ccc2c(c1)OCO2` the figure was 0.823%; with `CC(=O)Nc1ccc2c(c1)nc(CN1CCCC1)n2C`, -7.28%; with `CC1=C(C(=O)OCC2CCCO2)C(c2cccc(C(F)(F)F)c2)C2=C(CC(c3ccco3)CC2=O)N1` (centres unmarked), 6.09%. In the case of `COc1cc(/C=N/NC(=O)CCN2CCN(C(c3ccccc3)c3ccccc3)CC2)ccc1O` it was -78.7%; in that of `O=C(O)CC(NS(=O)(=O)c1cccc2nsnc12)c1ccc(F)cc1` (centres unmarked), -17.2%.

With `CC(COc1ccc(/C=C/c2ccccc2)cc1)[N+](C)(C)C.[I-]` (centres unmarked), the “hERG current change (%, negative = inhibition) at 10uM” value was -9.04%. Take `C/C=C(\C)CN1CCC(n2nccc2NC(=O)CCc2ccccc2)CC1`: the “hERG current change (%, negative = inhibition) at 10uM” value is -28.9%. With `Cn1c(CCn2ccccc2=O)nc2cc(NC(=O)COc3ccccc3)ccc21` the figure was -40.6%; with `O=S(=O)(NCCc1csc(-c2ccccc2)n1)c1cccnc1`, 8.48%; with `COc1ccccc1N1CCN(Cc2nc(N)nc(Nc3ccc(C)c(Cl)c3)n2)CC1`, -75.5%.
